Source: PubChem BioAssay (NCI)
The panel holds about 83,000 compounds, 20% with a hit somewhere; the sample as a whole holds those more often.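 How to read the values: 0–100, growth inhibition (40 = 60% inhibited); 0, no net growth; -100 to 0, cell death (-40 = 40% of starting cells died; -100 = all dead).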 Values without a mark were called inactive. Calls of active or inactive are those of the source. The calls were made as follows: active = growth percent below 10; inactive = the rest.

These molecules were tested on SF-295 CNS (assay: NCI-60 one-dose screen, 48 h (100 = growth as untreated, 0 = no growth, -100 = all killed)). Conditions: 10 µM.
`Cc1cc(Cl)nc(N(CCCNc2ccnc3cc(Cl)ccc23)Cc2cccs2)n1` gave a growth of 13.1%. For `COc1cc(Cl)cc(-c2nn(-c3cccc(NC(=O)Nc4cc(C(F)(F)F)cc(C(F)(F)F)c4)c3)cc2-c2ccncc2)c1`, the growth was -43.2% (active). `CN(C)CCNC(=O)c1cccn2c(=O)c3cc4ccccc4cc3nc12` was tested, and the growth was -19.7% (active). `CC12O[C@H](C[C@@H](O)[C@H]1O)n1c3ccccc3c3c4c(c5c6ccccc6n2c5c31)C(=O)N(CCCN)C4=O` was tested, and the growth was 51%. `CCCCCCCC(C)NCCO` (centres undefined) gave a growth of 90%. In the case of `Cc1cc(N(CCCNc2ccnc3cc(Cl)ccc23)Cc2ccc3c(c2)OCO3)nc(N2CCOCC2)n1`, the growth is reported as -9.78% (active). With `COc1cc(-c2nnc(-c3c(-c4ccc(F)cc4)nc4ccccn34)o2)cc(OC)c1OC` the growth was 74.6%. `COc1ccc2c(c1)/C(=C\c1c[nH]c3ccc(OC)cc13)C(=O)N2` was tested, and the growth was 74%. `NC(=O)CC1(c2ccccc2)CCCCC1` gave a growth of 103%. In the case of `COc1ccc(-c2nc3sccn3c2-c2nc3c([nH]2)C(=O)c2ccccc2C3=O)cc1`, the growth is reported as 87.2%. `Fc1ccc(-c2nnc(-c3c(-c4ccc(F)cc4)nc4ccccn34)o2)cc1` gave a growth of 88.7%. In the case of `CCN1CCCC1CNC(=O)c1ncc(-c2ccc(C(F)(F)F)cc2)c(NC2CCCCCC2)n1` (centres undefined), the growth is reported as 69.3%. `Cc1ccc(Nc2cc(C)nc(NCCCNc3ccnc4cc(Cl)ccc34)n2)cc1` was tested, and the growth was -85.6% (active). In the case of `Cn1c([N+](=O)[O-])cnc1/C=C1\Oc2ccccc2C1=O`, the growth is reported as -1.94% (active).
